From article PMC8384837, “Expanding the binding specificity for RNA recognition by a PUF domain”

molecular target: PUM1 PUF domain R1-KGQ (Homo sapiens, UniProt Q14671 828-1176, S863K;R864G); assay: yeast three-hybrid, YBZ-1, SC-Leu-His + 0.5 mM 3-AT, 4 days; details: tags: N-Gal4 AD-HA kept; label: inside an RPR1-promoter hybrid RNA with tandem MS2 sites; ssRNA
In short: (§1)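 A centromeric plasmid in strain YBZ-1 co-expressed Pumilio-1 PUF domain libraries, randomized at the three base-contacting residues of each repeat, with matching RNA elements; the strain carries a LexA–MS2 coat fusion and a HIS3 reporter. After four days on SC-Leu (input) or SC-Leu-His + 0.5 mM 3-AT (selection), the repeat regions were PCR-amplified and Illumina-sequenced. The interaction score is the log change in variant frequency from input to selection, using log2 and a pseudocount of 1 where absent.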

**Q.** How did the binding signal turn out when “GGCUAGAACUAGUGGAUCCCCCGGCGCCCGGCGGCUCGAGCCCGGGUAAGUGUAAAUCGUCUGCAUGCCGCCGGGCGCCAUGCCUGCAGGUCGACUCUAGAAAACAUG” was run?
**A.** The binding signal was 4.94 log2 enrichment (interaction score).

**Q.** For “GGCUAGAACUAGUGGAUCCCCCGGCGCCCGGCGGCUCGAGCCCGGGUAAGUGUAAAUUGUCUGCAUGCCGCCGGGCGCCAUGCCUGCAGGUCGACUCUAGAAAACAUG”, which binding signal is on record?
**A.** The binding signal was 5.42 log2 enrichment (interaction score).

**Q.** “GGCUAGAACUAGUGGAUCCCCCGGCGCCCGGCGGCUCGAGCCCGGGUAAGUGUAAAUGGUCUGCAUGCCGCCGGGCGCCAUGCCUGCAGGUCGACUCUAGAAAACAUG” was tested. Which binding signal did it give?
**A.** Its binding signal is 2.56 log2 enrichment (interaction score).

molecular target: PUM1 PUF domain R4-WSA (Homo sapiens, UniProt Q14671 828-1176, N971W;H972S;Q975A); assay: as above; details: tags: N-Gal4 AD-HA kept; label: inside an RPR1-promoter hybrid RNA with tandem MS2 sites; ssRNA
In short: as §1

**Q.** “GGCUAGAACUAGUGGAUCCCCCGGCGCCCGGCGGCUCGAGCCCGGGUAAGUGUAUAUAGUCUGCAUGCCGCCGGGCGCCAUGCCUGCAGGUCGACUCUAGAAAACAUG” was tested. Which binding signal did it give?
**A.** The binding signal was 2.96 log2 enrichment (interaction score).

**Q.** “GGCUAGAACUAGUGGAUCCCCCGGCGCCCGGCGGCUCGAGCCCGGGUAAGUGUAAAUAGUCUGCAUGCCGCCGGGCGCCAUGCCUGCAGGUCGACUCUAGAAAACAUG” was tested. Which binding signal did it give?
**A.** Its binding signal is 1.33 log2 enrichment (interaction score).

**Q.** For “GGCUAGAACUAGUGGAUCCCCCGGCGCCCGGCGGCUCGAGCCCGGGUAAGUGUACAUAGUCUGCAUGCCGCCGGGCGCCAUGCCUGCAGGUCGACUCUAGAAAACAUG”, which binding signal is on record?
**A.** Its binding signal is 2.8 log2 enrichment (interaction score).
